Source: PubChem BioAssay (NCI)
Compounds without any hit were thinned out: in the full panel of roughly 79,000, 15% have a hit. Values without a mark were called inactive. Calls of active or inactive are those of the source. No stated cut-off is given here; in the data, active means growth inhibition above about 70%; inactive means the rest.

Key:
[1] = NCI Yeast Anticancer Drug Screen. Data for the rad52 strain (AID 147);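 further: 0% = growth of vehicle-treated control cultures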; details: S. cerevisiae rad52 mutant growth inhibition, active compounds read high
Outline: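 DNA repair-defective yeast; compound exposure; growth scored against vehicle controls.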

[2] = NCI Yeast Anticancer Drug Screen. Data for the wt1 strain (AID 149);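 further: 0% = growth of vehicle-treated wt1 cultures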; details: S. cerevisiae wt1 strain (SPY 50644) growth inhibition, active compounds read high
Outline: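 Growth inhibition read against vehicle controls after compound exposure of the wt1 yeast strain.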

[3] = NCI Yeast Anticancer Drug Screen. Data for the rad50EPP+ strain (AID 151);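 further: 0% = growth of vehicle-treated control cultures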; details: S. cerevisiae rad50 mutant strain, active compounds read high
Outline: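 rad50EPP+ yeast treated with test compounds. Readout: growth vs vehicle control.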

[4] = NCI Yeast Anticancer Drug Screen. Data for the mgt1 strain (AID 153); details: S. cerevisiae mgt1 mutant growth inhibition, active compounds read high
Outline: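 Growth inhibition relative to vehicle controls was scored for the mgt1 yeast strain after compound exposure.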

[5] = NCI Yeast Anticancer Drug Screen. Data for the rad50 strain (AID 155);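 further: 0% = growth of vehicle-only cultures of the same strain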; details: S. cerevisiae rad50 strain growth inhibition, active compounds read high
Outline: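 Readout: growth inhibition relative to vehicle-treated cultures. Compound exposure was carried out in a genetically defined yeast strain deficient in DNA damage repair.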

[6] = NCI Yeast Anticancer Drug Screen. Data for the mec2-1 strain (AID 157); details: S. cerevisiae mec2-1 strain, active compounds read high
Outline: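 Growth inhibition is read against vehicle-treated controls after compound exposure of the mec2-1 yeast strain, which is defective in DNA damage repair or cell cycle control.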

[7] = NCI Yeast Anticancer Drug Screen. Data for the rad14 strain (AID 159);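 further: 0% = growth of vehicle-treated control cultures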; details: S. cerevisiae rad14 strain growth inhibition, active compounds read high
Outline: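 Growth inhibition vs vehicle controls; genetically altered yeast strain (DNA damage repair defect) treated with test compounds.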

[8] = NCI Yeast Anticancer Drug Screen. Data for the sgs1 mgt1 strain (AID 161);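 further: 0% = growth of cultures given vehicle only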; details: S. cerevisiae sgs1 mgt1 strain, active compounds read high
Outline: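 Yeast cells carrying a defined DNA-repair defect were exposed to test compounds. Growth inhibition was measured relative to vehicle-treated controls.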

[9] = NCI Yeast Anticancer Drug Screen. Data for the CLN2oe strain (AID 163);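 further: 0% = growth of vehicle-only control cultures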; details: S. cerevisiae CLN2oe strain, active compounds read high
Outline: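 Compound-treated yeast; growth vs vehicle ctrl = % inhibition. Genetically altered strain (cell-cycle control).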

[10] = NCI Yeast Anticancer Drug Screen. Data for the cln2 rad14 strain (AID 165);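 further: 0% = growth equal to vehicle treated cultures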; details: S. cerevisiae cln2 rad14 strain, active compounds read high
Outline: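 Growth inhibition, relative to vehicle-treated controls, is the read-out. The test organism is a yeast strain with defined genetic alterations, cln2 rad14.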

[11] = NCI Yeast Anticancer Drug Screen. Data for the bub3 strain (AID 167); details: S. cerevisiae bub3 mutant strain, active compounds read high
Outline: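 Readout: yeast growth inhibition, expressed relative to vehicle-only wells. The test organism is a mutant strain from a panel with lesions in DNA repair or checkpoint genes.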

[12] = NCI Yeast Anticancer Drug Screen. Data for the wt2 strain (AID 169);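 further: 0% = growth of vehicle-treated yeast cultures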; details: S. cerevisiae wt2 strain growth inhibition, active compounds read high
Outline: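 Compound exposure of yeast; growth compared with vehicle controls; inhibition reported.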

[13] = NCI Yeast Anticancer Drug Screen. Data for the mlh1 strain (AID 171);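 further: 0% = growth of vehicle-treated control cultures of the same strain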; details: S. cerevisiae mlh1 strain growth inhibition, active compounds read high
Outline: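 Compounds are applied to a genetically altered yeast strain, and its growth is compared with that of vehicle-treated cultures to give percent inhibition.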

[14] = NCI Yeast Anticancer Drug Screen. Data for the sgs1 strain (AID 173);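 further: 0% = growth of vehicle-only control cultures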; details: S. cerevisiae sgs1 mutant, active compounds read high
Outline: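 Compounds applied to genetically altered yeast; growth compared with vehicle-treated cultures to give % inhibition.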

[15] = NCI Yeast Anticancer Drug Screen. Data for the mlh1 rad18 strain (AID 175); details: S. cerevisiae mlh1 rad18 strain growth inhibition, active compounds read high
Outline: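 Cells of a genetically altered yeast strain, deficient in DNA damage repair, were treated with compound. Their growth was then compared with that of vehicle-treated cultures to give inhibition.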

[16] = NCI Yeast Anticancer Drug Screen. Data for the rad18 strain (AID 177); details: S. cerevisiae rad18 mutant growth inhibition, active compounds read high
Outline: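 Compounds are applied to a repair-deficient yeast strain, and growth is compared with that of vehicle-treated cultures to give percent inhibition.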

[17] = at 5.0 µM (retest, dose inferred, filed as 0.5)
[18] = at 50.0 µM (retest, dose inferred, filed as 5.0)

CCCCCCCN(CCCCCCC)CC(=O)c1ccc2cc(Cl)c3ccccc3c2c1
growth inhibition ([1]; at 1.2 µM): 3% | growth inhibition ([1]; at 3.7 µM): 19% | growth inhibition ([1]; at 11.0 µM): 98% (active) | growth inhibition ([1]; at 33.0 µM): 96% (active) | growth inhibition ([1]; at 100.0 µM): 92% (active) | growth inhibition ([2]; at 1.2 µM): -7% | growth inhibition ([2]; at 3.7 µM): 18% | growth inhibition ([2]; at 11.0 µM): 97% (active) | growth inhibition ([2]; at 33.0 µM): 97% (active) | growth inhibition ([2]; at 100.0 µM): 92% (active) | growth inhibition ([3]; at 1.2 µM): -5% | growth inhibition ([3]; at 3.7 µM): 0% | growth inhibition ([3]; at 11.0 µM): 29% | growth inhibition ([3]; at 33.0 µM): 58% | growth inhibition ([3]; at 100.0 µM): 94% (active) | growth inhibition ([4]; at 1.2 µM): 5% | growth inhibition ([4]; at 3.7 µM): 19% | growth inhibition ([4]; at 11.0 µM): 98% (active) | growth inhibition ([4]; at 33.0 µM): 98% (active) | growth inhibition ([4]; at 100.0 µM): 95% (active) | growth inhibition ([5]; at 1.2 µM): 2% | growth inhibition ([5]; at 3.7 µM): 28% | growth inhibition [5, 17]: 39% | growth inhibition ([5]; at 11.0 µM): 98% (active) | growth inhibition ([5]; at 33.0 µM): 97% (active) | growth inhibition [5, 18]: 93% (active) | growth inhibition ([5]; at 50.0 µM): 99.3% (active) | growth inhibition ([5]; at 100.0 µM): 92% (active) | growth inhibition ([6]; at 1.2 µM): 1% | growth inhibition ([6]; at 3.7 µM): 0% | growth inhibition [6, 17]: 26% | growth inhibition ([6]; at 11.0 µM): 78% (active) | growth inhibition ([6]; at 33.0 µM): 98% (active) | growth inhibition [6, 18]: 96% (active) | growth inhibition ([6]; at 50.0 µM): 99.4% (active) | growth inhibition ([6]; at 100.0 µM): 96% (active) | growth inhibition ([7]; at 1.2 µM): 36% | growth inhibition ([7]; at 3.7 µM): 50% | growth inhibition ([7]; at 11.0 µM): 98% (active) | growth inhibition ([7]; at 33.0 µM): 97% (active) | growth inhibition ([7]; at 100.0 µM): 95% (active) | growth inhibition [8, 17]: 60% | growth inhibition [8, 18]: 96% (active) | growth inhibition ([8]; at 50.0 µM): 99.2% (active) | growth inhibition ([9]; at 1.2 µM): 1% | growth inhibition ([9]; at 3.7 µM): 22% | growth inhibition ([9]; at 11.0 µM): 98% (active) | growth inhibition ([9]; at 33.0 µM): 97% (active) | growth inhibition ([9]; at 100.0 µM): 92% (active) | growth inhibition [10, 17]: 14% | growth inhibition [10, 18]: 93% (active) | growth inhibition ([10]; at 50.0 µM): 98.5% (active) | growth inhibition ([11]; at 1.2 µM): 9% | growth inhibition ([11]; at 3.7 µM): 24% | growth inhibition [11, 17]: 26% | growth inhibition ([11]; at 11.0 µM): 98% (active) | growth inhibition ([11]; at 33.0 µM): 97% (active) | growth inhibition [11, 18]: 95% (active) | growth inhibition ([11]; at 50.0 µM): 98.2% (active) | growth inhibition ([11]; at 100.0 µM): 94% (active) | growth inhibition ([12]; at 1.2 µM): 32% | growth inhibition ([12]; at 3.7 µM): 64% | growth inhibition ([12]; at 11.0 µM): 98% (active) | growth inhibition ([12]; at 33.0 µM): 97% (active) | growth inhibition ([12]; at 100.0 µM): 95% (active) | growth inhibition ([13]; at 1.2 µM): -9% | growth inhibition ([13]; at 3.7 µM): 40% | growth inhibition ([13]; at 11.0 µM): 98% (active) | growth inhibition ([13]; at 33.0 µM): 97% (active) | growth inhibition ([13]; at 100.0 µM): 93% (active) | growth inhibition ([14]; at 1.2 µM): 5% | growth inhibition ([14]; at 3.7 µM): 26% | growth inhibition ([14]; at 11.0 µM): 98% (active) | growth inhibition ([14]; at 33.0 µM): 97% (active) | growth inhibition ([14]; at 100.0 µM): 93% (active) | growth inhibition [15, 17]: 25% | growth inhibition [15, 18]: 94% (active) | growth inhibition ([15]; at 50.0 µM): 99.5% (active) | growth inhibition ([16]; at 1.2 µM): -9% | growth inhibition ([16]; at 3.7 µM): 19% | growth inhibition ([16]; at 11.0 µM): 98% (active) | growth inhibition ([16]; at 33.0 µM): 97% (active) | growth inhibition ([16]; at 100.0 µM): 93% (active)
